HCV inhibitor: blocks hepatitis C virus; Huh7.5.1 HCVcc-Cre infection, luciferase reporter, 44 h; Potency, µM (titrated, usually from 41.8 µM), without a hit: at the highest dose activity change, negative = inhibition, most hits filed as inhibitors; hit rate 3.4% among 340,000; active = well fitted inhibition curve with a large enough effect; inconclusive = small, poorly fitted or top-dose-only effect, or another doubt; inactive = no such curve, though single readings can be large or run the other way; note: potency is the fitted concentration of half-maximal effect
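Reporter virus HCVcc-Cre (~0.5 moi) infects cells exposed to compound; seeding density 1,000 cells/well with 4 h settling beforehand. Luminescence, 15 sec read, taken 44 h post-infection following a 15 min RT substrate incubation.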
HCMV inh: human cytomegalovirus inhibition; HFF cells, HCMV-luciferase reporter, 72 h; stronger effect = lower value; activity change, negative = inhibition, % at 57.5 µM; hit rate 4.5% among 410,000; in the data active = activity change below about -60%; inconclusive = no clear call, values can overlap the other calls; inactive = above about -39%
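Steps: HFFs plated, 16 h 37C; compounds added; HCMV-luciferase added to MOI 1 PFU/cell; 72 h 37C; OneGlo reagent, 5 min room temperature; luminescence read, normalized to controls.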
Vaccinia Venus: inhibitors of vaccinia virus (Venus reporter); Vaccinia virus Venus reporter expression, fluorescence; Potency, µM (series often up to 36.5 µM), inactives show at the highest dose activity change, negative = inhibition, actives largely listed as inhibitors; hit rate 0.46% among 330,000; AID 720580; calls by dose curve; tested in A549 cells; note: potency is the fitted concentration of half-maximal effect; nearly all actives have a fitted effect of over 30% in size
FMDV inh: antivirals against foot and mouth disease virus. FMDV antiviral cell-based qHTS. Potency, µM (doses to about 57.9 µM), for the others: top-dose activity change, negative = inhibition, actives largely listed as inhibitors. hit rate 1.2% among 410,000; calls by dose curve; tested in HEK293T cells; note: read-out not given here; potency is the fitted concentration of half-maximal effect; nearly all actives have a fitted effect of over 45% in size
VACV mCherry inh: inhibitors of vaccinia virus infection (mCherry reporter signal). Vaccinia virus mCherry reporter infection, fluorescence. Potency, µM (series often up to 36.5 µM), inactives show top-dose activity change, negative = inhibition, most hits filed as inhibitors. hit rate 0.63% among 310,000. AID 720579; calls by dose curve; tested in A549 cells; note: potency is the fitted concentration of half-maximal effect; nearly all actives have a fitted effect of over 35% in size
Active calls of the source: *; i = inactive; ? = inconclusive; nt = not tested or not shown; ! = a repeat was not active; [ ] = remark or other dose. An excerpt weighted towards active compounds, which were near 7.3% of everything screened. % is set by controls: 0 for no effect and ±100 for the full control effect.

SMILES	HCV inhibitor	HCMV inh	Vaccinia Venus	FMDV inh	VACV mCherry inh
CCOC(=O)N1CCN(Cc2nc3cc(NC(=O)CC(C)C)ccc3n2C(C)C)CC1	nt	-94.7*	-27.6%	-17.2%	?
O=C(Nc1ccccc1)C1=C[C@@H](C2CC2)C[C@@H](OCc2ccc(CO)cc2)O1	0.562µM*	22.9	-13.0%	55.3%	-7.5%
COc1cc(OC)c(C2=NOC(C(=O)N3CCCc4ccccc43)C2)cc1Cl (configuration not stated)	5.62µM*	-30.2	nt	29.9%	nt
CC1Cc2ccccc2C[N+]1(C)CC(=O)c1ccc(I)cc1 (configuration not stated)	nt	nt	9.7%	nt	45.7%
CN(C)C(CNC(=O)c1ccc(C(F)(F)F)cc1)c1ccco1 (configuration not stated)	13.3%	32.5	nt	23.9%	nt
CCCCNC(=O)NS(=O)(=O)c1ccc(N)cc1	nt	18.5	nt	nt	nt
O=C(Nc1nc(-c2cccs2)cs1)c1ccc([N+](=O)[O-])o1	?	-28.4	nt	3.9%	nt
CC(=O)Nc1nc(C)nc(-c2ccccc2OC(C)=O)n1	?	52.9	-12.2%	11.2%	-21.2%
O=[N+]([O-])c1ccc(COc2ccc(-c3[nH]ncc3-c3ccc(Cl)cc3)c(O)c2)cc1	?	-6.9	?	31.6µM*	-21.8%
CC(C)=CCC/C(C)=C/CNC(=O)CC1C[C@H](C(=O)N2CCOCC2)[C@@]2(C)c3[nH]c4ccccc4c3CCN2C1=O (some centres not stated)	?	1.0	?	?	?
CCN1CCN(CC(=O)Nc2sc3c(c2C#N)CCC(C)C3)CC1 (configuration not stated)	35.5µM*	-38.6	-17.5%	0.0%	-2.7%
O=C(COc1ccccc1Cl)NCC1(N2CCOCC2)CCCCC1	nt	-99.9*	-20.7%	-22.6%	-23.6%
NS(=O)(=O)c1ccc(N/N=C/c2cn(-c3ccccc3)nc2-c2ccccc2)c([N+](=O)[O-])c1	10µM*	-81.0*	nt	-29.4%	nt
COc1ccc2oc(=O)c(-c3csc(-c4ccc(Br)cc4)n3)cc2c1	nt	24.1	3.2%	-5.7%	-0.9%
CCN1CCN(Cc2ccc(NC(=O)c3ccc(C)c(NC(=O)c4cccc(-c5cn[nH]c(=O)c5)c4)c3)cc2C(F)(F)F)CC1	?	nt	7.08µM*	11.6%	?
Cc1ccc2c(Cl)cc(Cl)c(OCC(=O)NC(C)(C)C)c2n1	22.4µM*	4.4	nt	-37.4%	nt
c1cncc(-c2nc(NCCN3CCOCC3)c3ccccc3n2)c1	nt	nt	18.9%	-2.2%	16.4%
CCOC(=O)C1CCN(C(=O)c2ccccc2NC(=O)C2=C(C)OCCS2)CC1	16.7%	13.6	nt	-3.3%	nt
CCN1CCN(c2cc(C)c3cc(NC(=S)N4CC(C)CC(C)C4)ccc3n2)CC1 (configuration not stated)	?	?	?	-2.3%	?
Cc1ccc(C)c(NC(=O)Cn2c(=O)n(-c3ccccc3C)c(=O)c3c2c2cc(C)ccc2n3C)c1	nt	5.5	1.4%	3.1%	-3.2%
Cn1c(N)c(C(=O)CCl)c(=O)n(Cc2ccccc2)c1=O	4.1%	-22.3	?	28.2µM*	-30.6%
O=C(Nc1c(-c2ccccc2)[nH][nH]c1=O)c1ccc(Br)cc1	nt	-20.0	-9.7%	-13.0%	i
CCC(C)Nc1nc2c(c(=O)n(C)c(=O)n2C)n1Cc1ccc(F)cc1 (configuration not stated)	-13.2%	11.7	-18.2%	nt	i
O=C(Nc1nccs1)c1ccc([N+](=O)[O-])cc1Cl	3.4%	23.0	nt	0.0%	nt
Brc1ccccc1/C=N/Nc1ccc2ccccc2n1	?	277.3	-16.5%	-59.8%	-6.2%
SMILES	HCV inhibitor	HCMV inh	Vaccinia Venus	FMDV inh	VACV mCherry inh
CCC[C@H]1[C@@H](NC(=O)Nc2ccc(C(F)(F)F)cc2)CC[C@@]23CCCN2C(=O)CCC[C@@H]13	nt	-4.8	nt	nt	nt
CNC(=O)c1c(NC(=O)c2ccco2)sc2c1CCC2	11.2µM*	0.1	nt	14.8%	nt
Cc1cccn2c(=O)c3cc(C(=O)NCCN4CCOCC4)c(=N)n(Cc4ccc(F)cc4)c3nc12	?	-100.4*	-13.7%	-3.4%	-3.9%
COc1ccc(/C(C)=N/NC(=O)CNC(=O)/C=C\c2ccccc2)c(OC)c1	17.8%	-85.9*	nt	-2.5%	nt
COc1cc2nc(NC3CCN(C)CC3)nc(NC3CCN(C)CC3)c2cc1OC	nt	nt	-19.6%	nt	-7.2%
Cc1ccc(NC2CCCN(C(=O)CCn3nccc3C)C2)cc1C (configuration not stated)	7.2%	-8.7	-15.5%	-0.9%	-17.3%
Cc1cccn2c(=O)c3cc(C(=O)NCc4ccco4)c(=N)n(C4CCCC4)c3nc12	6.31µM*	-18.1	-5.8%	-14.4%	i
FC(F)(F)c1cccc(-c2cc(C3CCNCC3)[nH]n2)c1	?	-72.5*	-12.0%	-14.1%	-21.4%
CCOC(=O)c1ccc(S(=O)(=O)Nc2ccc3cn[nH]c3c2)cc1	11.2µM*	-18.5	nt	-19.0%	nt
CCOc1ccc2nc(S(=O)(=O)NC(=O)C3(C)CCN3C(=O)CCc3cccs3)sc2c1 (configuration not stated)	nt	-26.4	1.7%	-5.8%	i
CC1CCN(c2nc(/C=C/c3ccccc3)nc3ccccc23)CC1	?	23.9	-20.9%	0.5%	i
O=C(NNC1=Nc2cccc3cccc1c23)c1ccc(Br)cc1	?	-61.7*	10.4%	0.0%	?
Fc1ccc2[nH]c3c(N4CCc5ccccc5C4)ncnc3c2c1	5.01µM*	-39.8	-11.1%[7.34 µM]	?	-19.0%[7.34 µM]
CC1CCc2c(sc(NC(=O)CSc3ncn[nH]3)c2C#N)C1 (configuration not stated)	11.2µM*	-66.1*	nt	?	nt
Cc1onc(-c2ccccc2Cl)c1C(=O)NNC(=O)c1ccccc1F	7.3%	-5.8	2.4%	16.6%	13.0%
CC1Cc2ccccc2N1S(=O)(=O)c1nnc(NC(=O)c2ccccc2Br)s1 (configuration not stated)	nt	-10.3	-3.9%	?	-7.8%
O=C(CSc1ccccc1)NCC1(N2CCOCC2)CCCCC1	-11.6%	-76.8*	-4.2%	0.0%	-17.8%
Cn1nnnc1Sc1ncnc2scc(-c3cc4ccccc4o3)c12	nt	-99.7*	nt	17.8µM*	nt
Cc1c(C(=O)Nc2ccc3c(c2)OCCO3)sc2nc(-c3ccccc3)cn12	2.51µM*	-84.3*	-28.4%	15.8µM*	?
CC(Nc1nc(N2CCCCC2)nc2ccccc12)c1ccccc1 (configuration not stated)	?	-35.7	nt	?	nt
Cc1nnsc1C(=O)N/N=C/c1ccc(OC(F)(F)F)cc1	5.7%	-60.5*	-6.7%	22.4%	i
CCCc1cc(=O)[nH]c(SCC(=O)Nc2sc(C(N)=O)c(C)c2C(=O)OCCOC)n1	?	-62.5*	nt	0.0%	nt
O=C(COC(=O)Cc1c(Cl)cccc1Cl)NCc1ccccc1	nt	-67.9*	-19.7%	-23.9%	?
O=C(CCCc1ccccc1)Nc1cccc(C(=O)O)c1	8.8%	41.0	0.4%	14.1µM*	i
CCCCNC(=O)c1nc2cc(C)c(C)cc2nc1-c1ccc2c(c1)OCO2	nt	30.9	nt	nt	nt
